Values joined by “and” are separate entries in the source; they are usually repeats but may differ in a detail not shown here. Equal values may be shown once. Screen size: about 5,500 compounds; about 2,000 (36%) were called active. Roughly 18% stayed inconclusive and do not appear here. No stated cut-off is given here; in the data, active means normalized growth mostly below about 0.91 (no sharp cut-off); inconclusive means no clear call, values can overlap the other calls; inactive means mostly above about 0.92. This is one part of the list.
Assay: chemical genetic growth profiling, strain panel (AID 1159580);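 further: tested at 20 µM; growth read once vehicle control cultures reached saturation at 30 °C; 1 = growth at the plate median or of vehicle wells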
Settings: S. cerevisiae deletion strains, growth OD

Measured: normalized growth

CN(Cc1cnc2nc(N)nc(N)c2n1)c1ccc(C(=O)NC(CCC(=O)O)C(=O)O)cc1 (stereo unspecified)
0.993 (inactive) and 0.152 (active): locus YJL095W, strain BCK1, stronger effect = lower value
0.946 (inactive) and 0.147 (active): locus YHR030C, strain SLT2, stronger effect = lower value
inactive: locus YAL021C, strain ccr4, stronger effect = lower value 0.958 | locus YAL026C, strain drs2, stronger effect = lower value 0.911 | locus YAL030W, strain snc1, stronger effect = lower value 0.945 | locus YAL040C, strain CLN3, stronger effect = lower value 1.09 | locus YBL061C, strain skt5, stronger effect = lower value 0.927 | locus YBR021W, strain FUR4, stronger effect = lower value 0.958 | locus YBR171W, strain sec66, stronger effect = lower value 0.94 | locus YBR229C, strain ROT2, stronger effect = lower value 0.987 | locus YBR231C, strain swc5, stronger effect = lower value 0.931 | locus YBR279W, strain paf1, stronger effect = lower value 0.962 | locus YCL029C, strain bik1, stronger effect = lower value 0.988 | locus YCL061C, strain MRC1 (second series), stronger effect = lower value 1.01 | locus YCL069W, strain vba3, stronger effect = lower value 0.948 | locus YCR088W, strain abp1, stronger effect = lower value 0.954 | locus YDL005C, strain med2, stronger effect = lower value 0.997 | locus YDL035C, strain GPR1, stronger effect = lower value 0.975 | locus YDL040C, strain nat1, stronger effect = lower value 0.959 | locus YDL074C, strain BRE1, stronger effect = lower value 0.963 | locus YDL101C, strain DUN1, stronger effect = lower value 0.997 | locus YDL134C, strain PPH21, stronger effect = lower value 1 | locus YDL192W, strain arf1, stronger effect = lower value 0.95 | locus YDR001C, strain nth1, stronger effect = lower value 0.933 | locus YDR069C, strain doa4, stronger effect = lower value 0.955 | locus YDR101C, strain arx1, stronger effect = lower value 0.994 | locus YDR137W, strain rgp1, stronger effect = lower value 0.907 | locus YDR150W, strain NUM1, stronger effect = lower value 0.974 and 0.986 | locus YDR159W, strain sac3, stronger effect = lower value 0.978 | locus YDR162C, strain NBP2, stronger effect = lower value 0.982 | locus YDR195W, strain ref2 1.01 | locus YDR297W, strain sur2, stronger effect = lower value 0.955 | locus YDR318W, strain mcm21, stronger effect = lower value 0.994 | locus YDR335W, strain msn5, stronger effect = lower value 0.97 | locus YDR388W, stronger effect = lower value 1 | locus YDR392W, strain spt3, stronger effect = lower value 0.951 | locus YDR502C, strain sam2, stronger effect = lower value 0.967 | locus YEL003W, strain gim4, stronger effect = lower value 0.967 | locus YEL061C, strain CIN8 (second series), stronger effect = lower value 0.944 | locus YEL061C, strain CIN8, stronger effect = lower value 0.962 | locus YER002W, strain NOP16, stronger effect = lower value 0.971 | locus YER015W, strain faa2, stronger effect = lower value 0.958 | locus YER016W, strain bim1, stronger effect = lower value 0.965 | locus YER110C, stronger effect = lower value 0.985 | locus YER111C, strain swi4, stronger effect = lower value 0.962 | locus YER155C, strain BEM2 (second series), stronger effect = lower value 0.892 | locus YER155C, strain BEM2, stronger effect = lower value 0.976 | locus YER167W, strain BCK2, stronger effect = lower value 0.958 | locus YFR010W, strain ubp6, stronger effect = lower value 0.942 | locus YGL086W, strain mad1, stronger effect = lower value 1 | locus YGL167C, strain pmr1, stronger effect = lower value 0.942 | locus YGL173C, strain kem1, stronger effect = lower value 0.96 | locus YGL227W, strain vid30, stronger effect = lower value 0.922 | locus YGL240W, strain doc1, stronger effect = lower value 0.967 | locus YGL248W, strain PDE1, stronger effect = lower value 0.994 | locus YGL253W, strain hxk2, stronger effect = lower value 0.934 | locus YGR135W, strain pre9, stronger effect = lower value 0.933 | locus YGR252W, strain gcn5, stronger effect = lower value 1.02 | locus YHR013C, strain ard1, stronger effect = lower value 0.938 | locus YHR027C, strain rpn1, stronger effect = lower value 0.945 | locus YHR079C, strain IRE1 (second series), stronger effect = lower value 0.988 | locus YHR094C, strain hxt1, stronger effect = lower value 1 | locus YHR129C, strain ARP1, stronger effect = lower value 0.982 | locus YHR200W, strain rpn10, stronger effect = lower value 0.959 | locus YIL066C, strain RNR3, stronger effect = lower value 1 | locus YIL073C, strain SPO22, stronger effect = lower value 0.95 | locus YIR030C, strain dcg1, stronger effect = lower value 0.975 | locus YJL095W, strain BCK1 (second series), stronger effect = lower value 0.964 | locus YJL129C, strain trk1, stronger effect = lower value 0.89 | locus YJL134W, strain LCB3, stronger effect = lower value 0.992 | locus YJL154C, strain vps35, stronger effect = lower value 0.96 | locus YJL164C, strain tpk1, stronger effect = lower value 0.96 | locus YJL166W, strain qcr8, stronger effect = lower value 0.94 | locus YJL168C, strain set2, stronger effect = lower value 1 | locus YJL187C, strain SWE1 (second series), stronger effect = lower value 0.99 | locus YJL187C, strain SWE1, stronger effect = lower value 0.953 | locus YJR043C, strain POL32, stronger effect = lower value 0.98
active: locus YBR009C, strain hhf1, stronger effect = lower value 0.888 | locus YBR023C, strain chs3, stronger effect = lower value 0.911 | locus YCL011C, strain gbp2, stronger effect = lower value 0.857 | locus YCL016C, strain dcc1, stronger effect = lower value 0.867 | locus YCL061C, strain MRC1, stronger effect = lower value 0.891 | locus YDL185W, strain tfp1, stronger effect = lower value 0.141 | locus YDR334W, strain swr1, stronger effect = lower value 0.881 | locus YEL037C, strain rad23, stronger effect = lower value 0.902 | locus YGL078C, strain dbp3, stronger effect = lower value 0.32 | locus YHR079C, strain IRE1, stronger effect = lower value 0.188 | locus YHR142W, strain chs7, stronger effect = lower value 0.86 | locus YIL125W, strain kgd1, stronger effect = lower value 0.278 | locus YJL092W, strain hpr5, stronger effect = lower value 0.818 | locus YJL115W, strain asf1, stronger effect = lower value 0.845
